This note sets out measurements from PubChem BioAssay (NCATS).

Structures are written as SMILES. Records with an inconclusive call do not appear. Values without a mark were called inactive. The source made the active and inactive calls. The call rests on the fitted dose curve; tested in HEK293 reporter line.
On the % scale 0 is the no-effect control and ±100 the full control effect.

The first test in a line: qHTS for Inhibitors of the Functional Ribonucleoprotein Complex (vRNP) of Lassa (LASV) Arenavirus: LASV Primary Screen - GLuc reporter signal (AID 1347082). Further: nearly all actives have a fitted effect of over 60% in size. The note with it: LASV minigenome vRNP, Gaussia luciferase reporter; series mostly up to 57.5 µM; activity change, negative = inhibition: at the top concentration.
As for `CC(c1c(O)c2ccccc2[nH]c1=O)C1(C)CCC(O)C(C)(C)O1` (stereo not drawn), the “activity change, negative = inhibition” value is -4.44%.
Take `C[C@]12CCC(=O)C=C1[C@@H]1CC1[C@H]1[C@H]3[C@@H]4C[C@H]4[C@@]4(CCC(=O)O4)[C@@]3(C)CC[C@H]12` (stereo partly drawn): the “activity change, negative = inhibition” value was -8.9%.
Take `COc1cccc(OC)c1C(=O)O`: the “activity change, negative = inhibition” value is 9.26% [at 115 µM].
Consider `COc1ccc(C(=O)/C=C/c2ccc(O)cc2)c(O)c1CC=C(C)C`, for which the “activity change, negative = inhibition” value is -0.917%.
As for `CCCCCCCCCCCC(=O)OCC`, the “activity change, negative = inhibition” value was -1.15% [at 115 µM].
On to `COc1cc(C/C=C\c2ccccc2)c(OC)cc1O`, for which the “activity change, negative = inhibition” value was -1.49%.
On to `COc1c2c(cc3oc(C)cc(=O)c13)OC(C(C)(C)OC1OC(CO)C(O)C(O)C1O)C2` (stereo not drawn), for which the “activity change, negative = inhibition” value was 1.29%.
Still for that read-out and setting: the value for `O=C1NC(=S)NC1=Cc1ccc(O)cc1` was 4.28%.
As to `COc1cc(O)c2c(=O)c3c(OC)c(O)ccc3oc2c1`, the “activity change, negative = inhibition” value was 2.83%.
As for `CNc1nc(-c2ccc3c(N)n[nH]c3c2)cc(N2C[C@@H](C(=O)NC3CCCCC3)CC[C@@H]2C)n1`, the “activity change, negative = inhibition” value is -30.5%.
In the case of `CC(=O)O[C@H]1C2[C@@H](OC(=O)Cc3ccccc3)[C@@H](C)C[C@]2(OC(C)=O)C(=O)/C(C)=C/[C@@H]2[C@H](CC[C@@]13CO3)C2(C)C` (stereo partly drawn), the “activity change, negative = inhibition” value is -0.0811% [at 24.7 µM].
In the case of `COc1cc2c(c(OC)c1OC)-c1c(cc3c(c1OC)OCO3)CC(C)C(C)(O)C2OC(=O)c1ccccc1` (stereo not drawn), the “activity change, negative = inhibition” value was -13.7% [at 24.7 µM].
Take `C/C(=C\COc1ccc2ccc(=O)oc2c1)CC[C@@H](O)C(C)(C)O`: the “activity change, negative = inhibition” value is -3.06%.
`C=CCCCCCCCCCCCC(O)CC(O)COC(C)=O` (stereo not drawn): the “activity change, negative = inhibition” value was 2%.
Turning to `C=C[C@H]1[C@H](O[C@@H]2O[C@H](CO)[C@@H](O)[C@H](O)[C@H]2O)OC=C2C(=O)OCC[C@]21O`, the “activity change, negative = inhibition” value is -1.81%.
As for `CC(C)CCOC(=O)c1ccccc1`, the “activity change, negative = inhibition” value is -12% [at 115 µM].
As for `CC12CCC(=O)C=C1CCC1C2C(O)CC2(C)C(O)CCC12` (stereo not drawn), the “activity change, negative = inhibition” value was 7.66%.
For `COC(=O)C1=CO[C@@H](O)[C@@H]2C(CO)=CC[C@@H]12`, the “activity change, negative = inhibition” value was 0.0722%.
Regarding `CC(=O)Nc1ccccc1O`, the “activity change, negative = inhibition” value was -17.3% [at 115 µM].
Regarding `CCCCCCCCCCCC`, the “activity change, negative = inhibition” value is -5.91% [at 115 µM].
For the compound `CC(C)C1Oc2cc3oc(=O)ccc3cc2C1=O` (stereo not drawn), the “activity change, negative = inhibition” value is 7.29%.
Regarding `COc1c2ccoc2nc2c(OC)c(O[C@@H]3O[C@H](C)[C@@H](O)[C@@H](O)[C@H]3O)ccc12`, the “activity change, negative = inhibition” value is -3.7%.
Consider `COc1c(O)cc2c(=O)oc3c(OC)c(O)cc4c(=O)oc1c2c34`, for which the “activity change, negative = inhibition” value was 2.03%.
Turning to `C/C(=C\COc1c2ccoc2cc2oc(=O)ccc12)CCC(O)C(C)(C)O` (stereo not drawn), the “activity change, negative = inhibition” value was -6.49%.
In the case of `CC(C)=CCCC(C)CC(=O)O` (stereo not drawn), the “activity change, negative = inhibition” value was -103% [at 115 µM].
In the case of `C=CC(C)=CCC=C(C)C`, the “activity change, negative = inhibition” value was -2.62% [at 115 µM].
As to `O=c1cc(-c2ccccc2)c2c(O)cc(O)cc2o1`, the “activity change, negative = inhibition” value was -6.04%.
On the same count and under the same terms, to `COc1cc(CCc2ccccc2)c(C(=O)O)c(O)c1CC=C(C)C` belongs -12%; to `CC1=C(C(=O)O)N2C(=O)C(NC(=O)CCCC(=O)O)C2SC1` (stereo not drawn), 11.4%; to `CCCCN`, -6.84%.
Consider `C=C(C)C(O)COc1c2occc2c(OC)c2ccc(=O)oc12` (stereo not drawn), for which the “activity change, negative = inhibition” value was 9.25%.
The same measure, in the same setting: the value for `C=C1[C@H](n2cnc3c(=O)[nH]c(N)nc32)C[C@H](O)[C@H]1CO` was 11.6%.
Take `CCC(C)(C)O`: the “activity change, negative = inhibition” value is 12.8% [at 115 µM].
For `CC1(C)CCC[C@@](C)([C@H]2CC[C@]3(C)[C@@H]2[C@H](O)C[C@@H]2[C@@]4(C)CC[C@H](O)C(C)(C)[C@@H]4CC[C@]23C)O1`, the “activity change, negative = inhibition” value was 9.99%.
Same read-out and setting: to `CCOC(=O)[C@H](CCc1ccccc1)N[C@@H](C)C(=O)N1CCCC1C(=O)O` (stereo partly drawn) belongs 29.5%; to `COc1cc(C)cc(O)c1`, -10.7% [at 115 µM].
`O=C1C=CC[C@H](/C=C/C[C@@H](O)C[C@H](O)CCc2ccccc2)O1`: the “activity change, negative = inhibition” value was -2.99%.
`c1ccc(C(NCc2cccnc2)(c2ccccc2)c2ccccc2)cc1`: the “activity change, negative = inhibition” value is 0.671%.
Same read-out and setting: the value for `CCCC(=O)OC` was -14.9% [at 115 µM].

A short description of the next test: qHTS for Inhibitors of the Functional Ribonucleoprotein Complex (vRNP) of Lassa (LASV) Arenavirus: Viability assay - alamar blue signal for LASV Primary Screen (AID 1347083). Further: nearly all actives have a fitted effect of over 80% in size. Further: potency means the concentration at half of the fitted maximal effect. The note with it: cell viability, alamar blue fluorescence (LASV minigenome counter-screen); series mostly up to 57.5 µM; activity change, negative = reduced viability: at the top concentration. A general note: In qHTS, concentration-response curves come from the screen itself.
On to `CC(c1c(O)c2ccccc2[nH]c1=O)C1(C)CCC(O)C(C)(C)O1` (stereo not drawn), for which the “activity change, negative = reduced viability” value was 4.85%.
On the same count and under the same terms, the value for `C[C@]12CCC(=O)C=C1[C@@H]1CC1[C@H]1[C@H]3[C@@H]4C[C@H]4[C@@]4(CCC(=O)O4)[C@@]3(C)CC[C@H]12` (stereo partly drawn) was -2.21%; that for `COc1cccc(OC)c1C(=O)O` was 0.131% [at 115 µM].
Take `COc1ccc(C(=O)/C=C/c2ccc(O)cc2)c(O)c1CC=C(C)C`: the “activity change, negative = reduced viability” value is 8.34%.
Still for that read-out and setting: the value for `CCCCCCCCCCCC(=O)OCC` was 0.325% [at 115 µM].
`COc1cc(C/C=C\c2ccccc2)c(OC)cc1O`: the “activity change, negative = reduced viability” value was 5.71%.
Turning to `COc1c2c(cc3oc(C)cc(=O)c13)OC(C(C)(C)OC1OC(CO)C(O)C(O)C1O)C2` (stereo not drawn), the “activity change, negative = reduced viability” value is -2.2%.
On to `O=C1NC(=S)NC1=Cc1ccc(O)cc1`, for which the “activity change, negative = reduced viability” value is 7.34%.
Same read-out and setting: to `COc1cc(O)c2c(=O)c3c(OC)c(O)ccc3oc2c1` belongs 1.61%.
Turning to `CNc1nc(-c2ccc3c(N)n[nH]c3c2)cc(N2C[C@@H](C(=O)NC3CCCCC3)CC[C@@H]2C)n1`, the Potency was 24.3 µM (active).
For the compound `CC(=O)O[C@H]1C2[C@@H](OC(=O)Cc3ccccc3)[C@@H](C)C[C@]2(OC(C)=O)C(=O)/C(C)=C/[C@@H]2[C@H](CC[C@@]13CO3)C2(C)C` (stereo partly drawn), the “activity change, negative = reduced viability” value was 4.05% [at 24.7 µM].
For `COc1cc2c(c(OC)c1OC)-c1c(cc3c(c1OC)OCO3)CC(C)C(C)(O)C2OC(=O)c1ccccc1` (stereo not drawn), the “activity change, negative = reduced viability” value is 3.89% [at 24.7 µM].
For the compound `C/C(=C\COc1ccc2ccc(=O)oc2c1)CC[C@@H](O)C(C)(C)O`, the “activity change, negative = reduced viability” value is 0.324%.
As to `C=CCCCCCCCCCCCC(O)CC(O)COC(C)=O` (stereo not drawn), the “activity change, negative = reduced viability” value is 18%.
For `C=C[C@H]1[C@H](O[C@@H]2O[C@H](CO)[C@@H](O)[C@H](O)[C@H]2O)OC=C2C(=O)OCC[C@]21O`, the “activity change, negative = reduced viability” value is 1.72%.
Still for that read-out and setting: to `CC(C)CCOC(=O)c1ccccc1` belongs 1.63% [at 115 µM]; to `CC12CCC(=O)C=C1CCC1C2C(O)CC2(C)C(O)CCC12` (stereo not drawn), 3.49%.
Same read-out and setting: to `COC(=O)C1=CO[C@@H](O)[C@@H]2C(CO)=CC[C@@H]12` belongs -6.19%.
`CC(=O)Nc1ccccc1O`: the “activity change, negative = reduced viability” value was 2.12% [at 115 µM].
Consider `CCCCCCCCCCCC`, for which the “activity change, negative = reduced viability” value was 10.5% [at 115 µM].
For `CC(C)C1Oc2cc3oc(=O)ccc3cc2C1=O` (stereo not drawn), the “activity change, negative = reduced viability” value is 13.4%.
On to `COc1c2ccoc2nc2c(OC)c(O[C@@H]3O[C@H](C)[C@@H](O)[C@@H](O)[C@H]3O)ccc12`, for which the “activity change, negative = reduced viability” value is -2.69%.
On to `COc1c(O)cc2c(=O)oc3c(OC)c(O)cc4c(=O)oc1c2c34`, for which the “activity change, negative = reduced viability” value was 12.8%.
For the compound `C/C(=C\COc1c2ccoc2cc2oc(=O)ccc12)CCC(O)C(C)(C)O` (stereo not drawn), the “activity change, negative = reduced viability” value is -8.84%.
Regarding `CC(C)=CCCC(C)CC(=O)O` (stereo not drawn), the “activity change, negative = reduced viability” value was -130% [at 115 µM].
As to `C=CC(C)=CCC=C(C)C`, the “activity change, negative = reduced viability” value was 2.3% [at 115 µM].
Turning to `O=c1cc(-c2ccccc2)c2c(O)cc(O)cc2o1`, the “activity change, negative = reduced viability” value is 17.5%.
For the compound `COc1cc(CCc2ccccc2)c(C(=O)O)c(O)c1CC=C(C)C`, the “activity change, negative = reduced viability” value was -26.6%.
Regarding `CC1=C(C(=O)O)N2C(=O)C(NC(=O)CCCC(=O)O)C2SC1` (stereo not drawn), the “activity change, negative = reduced viability” value is 13.6%.
The same measure, in the same setting: to `CCCCN` belongs 2.07%.
On to `C=C(C)C(O)COc1c2occc2c(OC)c2ccc(=O)oc12` (stereo not drawn), for which the “activity change, negative = reduced viability” value was 0.819%.
`C=C1[C@H](n2cnc3c(=O)[nH]c(N)nc32)C[C@H](O)[C@H]1CO`: the “activity change, negative = reduced viability” value is 8.16%.
Same read-out and setting: the value for `CCC(C)(C)O` was 7.4% [at 115 µM]; that for `CC1(C)CCC[C@@](C)([C@H]2CC[C@]3(C)[C@@H]2[C@H](O)C[C@@H]2[C@@]4(C)CC[C@H](O)C(C)(C)[C@@H]4CC[C@]23C)O1` was 2.18%; that for `CCOC(=O)[C@H](CCc1ccccc1)N[C@@H](C)C(=O)N1CCCC1C(=O)O` (stereo partly drawn) was -4.19%.
`COc1cc(C)cc(O)c1`: the “activity change, negative = reduced viability” value was -1.36% [at 115 µM].
Same read-out and setting: the value for `O=C1C=CC[C@H](/C=C/C[C@@H](O)C[C@H](O)CCc2ccccc2)O1` was -0.986%; that for `c1ccc(C(NCc2cccnc2)(c2ccccc2)c2ccccc2)cc1` was 29.6%; that for `CCCC(=O)OC` was 4.78% [at 115 µM].
